Source: PubChem BioAssay (NCI)
The panel holds about 83,000 compounds, 20% with a hit somewhere; the sample as a whole holds those more often.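 Compound tested at a single concentration for 48 hours in 96-well plates; a percent growth value below 10 was scored as active.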 Calls of active or inactive are those of the source.

Test system: HCT-116 colon
Experiment: NCI-60 one-dose screen, 48 h (100 = growth as untreated, 0 = no growth, -100 = all killed)
Details: 10 µM unless noted

Row | Structure (SMILES) | growth
1 | O=C(Nc1cnc(Nc2ccc(N3CCOCC3)nc2)nc1Oc1ccc(C(F)(F)F)cc1)c1ccncc1 | 61.9% (inactive)
2 | O=C(N/N=C\c1cccc([N+](=O)[O-])c1)N/N=C/c1cccc([N+](=O)[O-])c1 | 108% (inactive)
3 | Oc1ccc(/C=C/c2ccc(O)cc2)cc1 | 47% (inactive)
4 | CCNC(=O)Oc1ccc(/C(=C(/CC)Cc2ccccc2)c2ccc(OCCN3CCCC3)cc2)cc1 | 72.1% (inactive)
5 | NNCCc1ccc(NC(=O)CCCc2ccc(C(=O)Nc3ccccc3N)cc2)cc1 | 41.6% (inactive)
6 | COC(=O)CCC/C=C\C[C@H]1C=CC(=O)/C1=C/C[C@@H](O)C/C=C\CC(F)(F)F | -61.4% (active)
7 | CCCCC#Cc1c(I)n(C)c(=O)[nH]c1=O | -41.1% (active)
8 | N#CC1CCc2c(c(-c3ccc4nc(N)sc4c3)nc3ccc4[nH]ncc4c23)C1 (stereo not drawn) | 25.6% (inactive)
9 | O=C(Cc1ccc(/C=C/C(=O)c2ncc[nH]2)cc1)Nc1cc(C(F)(F)F)cc(C(F)(F)F)c1 | 5.37% (active)
10 | O=c1nc(-c2ccccc2)c2cc(-c3ccc(C(F)(F)F)nc3)ccc2[nH]1 | 92.4% (inactive)
11 | CO[C@H]1CC(=O)n2c3ccccc3c3c4c(c5c6ccccc6n1c5c32)C(=O)NC4=O | 55.6% (inactive)
12 | COc1cc(C2C(C(=O)OCc3ccccc3)=C(C)NC(C)=C2C(=O)OCc2ccccc2)cc(OC)c1OC | 17.1% (inactive)
13 | Cc1cc2c(cc1C)N(C(=O)CCl)CC(=O)N2 | -10.9% (active)
14 | Cc1ccc(S(=O)(=O)Oc2ccc3sc4cccc(NCCN(C)C)c4c(=O)c3c2)cc1 | -82.9% (active)
15 | COc1ccc2c(c1)/C(=N/c1n[nH]c(=S)s1)C(=O)N2 | 103% (inactive)
16 | O=C(Cc1ccc(NC(=O)c2cccc(Cl)c2)cc1)NCc1ccccc1 | 25.3% (inactive)
17 | COc1ccc(-c2n[nH]c(=O)c3nc(NC(=S)Nc4ccc(Oc5ccccc5)cc4)sc23)cc1 | 91.1% (inactive)
18 | C=CCn1c(SCC(=O)Nc2ccc(/C(C)=N/O)cc2)nnc1-c1cc(-c2ccc(S(N)(=O)=O)cc2)nc2ccccc12 | 77.7% (inactive)
19 | C=C1CC[C@@H]2C(C)(C)[C@@H](O)CC[C@@]2(C)[C@@H]1COc1ccc2ccc(=O)oc2c1 | 76.6% (inactive)
20 | O=C(O)COc1ccc(Cl)c(Cl)c1 | 109% (inactive)

Row | Structure (SMILES) | growth
21 | O=C1Nc2ccccc2C1(c1c[nH]c2ccccc12)c1c[nH]c2ccccc12 | 36.6% (inactive)
22 | COc1cc(Cl)c(C)cc1NC(=O)c1cc2ccccc2cc1O | 4.6% (active)
23 | C/C(=N\O)[C@@H]1CC[C@]2(CO)CC[C@]3(C)[C@H](CC[C@@H]4[C@@]5(C)CCCNC(C)(C)[C@@H]5CC[C@]43C)[C@@H]12 | 76.5% (inactive)
24 | Cc1cccc(N2CCC(=O)NC2=S)c1 | 93.2% (inactive)
25 | Nn1c(=O)c(=O)[nH]c2c(cnn2-c2ccccc2)c1=O | 108% (inactive)
26 | O=C(Cn1nnc2ccccc21)N/N=C/c1c[nH]c2ccccc12 | 26.9% (inactive)
27 | O=C(O)/C=C/C(=O)Nc1cccc(Cn2nnc3cc(Cl)c(Cl)cc32)c1 | 96.9% (inactive)
28 | CN1CCN(Cc2ccc(NC(=O)c3cncc(C#Cc4cnc(N)c5ccc(F)cc45)c3)cc2C(F)(F)F)CC1 | -90.9% (active)
29 | Cc1ccc2c(-c3nnc(N)s3)cc(=O)oc2c1C | 95.6% (inactive)
30 | CCOc1ccc(-n2nc(C(=O)NCc3ccccc3OC)nc2-c2cc(OC)c(OC)c(OC)c2)cc1 | 25.3% (inactive)
31 | CC1=C(CCC(C)NCc2ccc(OCCCN3CCCCC3)cc2)C(C)(C)CCC1 (stereo not drawn) | -85.3% (active)
32 | Cc1nc2ccccc2c(/C=C/c2ccccc2)c1C(=O)/C=C/c1ccccc1 | -43% (active)
33 | CCN(CC)CCN1C(=O)c2c(c(C)c3c(oc4ccc(O)cc43)c2C)C1=O | -62.6% (active)
34 | COc1ccc(Cn2cc(C(=O)N=Nc3c(O)[nH]c4c(C)cccc34)nn2)cc1 | 7.11% (active)
35 | FC(F)(F)Oc1cccc(-c2cnc3ccc(-c4ccncc4)nn23)c1 | 10.8% (inactive)
36 | Cc1c2cccnc2c(C)c2c1c1cc(CO)ccc1n2C | 6.95% (active)
37 | CNCc1cccc2c1OCCOCCOCCNS(=O)(=O)c1ccc(cc1)-c1cnc(N)c(n1)C(=O)N2 | 7.19% (active)
38 | CNC(C)[C@H]1CCC2C3CC=C4C(=O)[C@@H](NC(=O)C=C(C)C)CC[C@]4(C)C3CC[C@@]21C (stereo partly drawn) | -30% (active)
39 | C=C1C(=O)O[C@H]2[C@H]1CC/C(COC(=O)/C=C\C(=O)NCc1ccc(Cn3c(=O)sn(CCCCC)c3=O)cc1)=C\CC[C@@]1(C)O[C@@H]21 | 40.3% (inactive)

Test system: HCC-2998 colon
Experiment: as above
Details: 10 µM unless noted

Row | Structure (SMILES) | growth
40 | O=C(Nc1cnc(Nc2ccc(N3CCOCC3)nc2)nc1Oc1ccc(C(F)(F)F)cc1)c1ccncc1 | 110% (inactive)
41 | O=C(N/N=C\c1cccc([N+](=O)[O-])c1)N/N=C/c1cccc([N+](=O)[O-])c1 | 109% (inactive)
42 | Oc1ccc(/C=C/c2ccc(O)cc2)cc1 | 96.4% (inactive)
43 | CCNC(=O)Oc1ccc(/C(=C(/CC)Cc2ccccc2)c2ccc(OCCN3CCCC3)cc2)cc1 | 91.3% (inactive)
44 | NNCCc1ccc(NC(=O)CCCc2ccc(C(=O)Nc3ccccc3N)cc2)cc1 | 92.4% (inactive)
45 | COC(=O)CCC/C=C\C[C@H]1C=CC(=O)/C1=C/C[C@@H](O)C/C=C\CC(F)(F)F | -68.7% (active)
46 | CCCCC#Cc1c(I)n(C)c(=O)[nH]c1=O | -25.6% (active)
47 | N#CC1CCc2c(c(-c3ccc4nc(N)sc4c3)nc3ccc4[nH]ncc4c23)C1 (stereo not drawn) | 48.2% (inactive)
48 | O=C(Cc1ccc(/C=C/C(=O)c2ncc[nH]2)cc1)Nc1cc(C(F)(F)F)cc(C(F)(F)F)c1 | 63% (inactive)
49 | O=c1nc(-c2ccccc2)c2cc(-c3ccc(C(F)(F)F)nc3)ccc2[nH]1 | 105% (inactive)
50 | CO[C@H]1CC(=O)n2c3ccccc3c3c4c(c5c6ccccc6n1c5c32)C(=O)NC4=O | 93.7% (inactive)
51 | COc1cc(C2C(C(=O)OCc3ccccc3)=C(C)NC(C)=C2C(=O)OCc2ccccc2)cc(OC)c1OC | 52% (inactive)
52 | Cc1cc2c(cc1C)N(C(=O)CCl)CC(=O)N2 | 71.6% (inactive)
53 | Cc1ccc(S(=O)(=O)Oc2ccc3sc4cccc(NCCN(C)C)c4c(=O)c3c2)cc1 | -96.7% (active)
54 | COc1ccc2c(c1)/C(=N/c1n[nH]c(=S)s1)C(=O)N2 | 107% (inactive)
55 | O=C(Cc1ccc(NC(=O)c2cccc(Cl)c2)cc1)NCc1ccccc1 | 73.3% (inactive)
56 | COc1ccc(-c2n[nH]c(=O)c3nc(NC(=S)Nc4ccc(Oc5ccccc5)cc4)sc23)cc1 | 105% (inactive)
57 | C=CCn1c(SCC(=O)Nc2ccc(/C(C)=N/O)cc2)nnc1-c1cc(-c2ccc(S(N)(=O)=O)cc2)nc2ccccc12 | 101% (inactive)
58 | C=C1CC[C@@H]2C(C)(C)[C@@H](O)CC[C@@]2(C)[C@@H]1COc1ccc2ccc(=O)oc2c1 | 92.3% (inactive)
59 | O=C(O)COc1ccc(Cl)c(Cl)c1 | 106% (inactive)

Row | Structure (SMILES) | growth
60 | O=C1Nc2ccccc2C1(c1c[nH]c2ccccc12)c1c[nH]c2ccccc12 | 26.4% (inactive)
61 | COc1cc(Cl)c(C)cc1NC(=O)c1cc2ccccc2cc1O | 17% (inactive)
62 | C/C(=N\O)[C@@H]1CC[C@]2(CO)CC[C@]3(C)[C@H](CC[C@@H]4[C@@]5(C)CCCNC(C)(C)[C@@H]5CC[C@]43C)[C@@H]12 | 103% (inactive)
63 | Cc1cccc(N2CCC(=O)NC2=S)c1 | 95.4% (inactive)
64 | Nn1c(=O)c(=O)[nH]c2c(cnn2-c2ccccc2)c1=O | 105% (inactive)
65 | O=C(Cn1nnc2ccccc21)N/N=C/c1c[nH]c2ccccc12 | 78.8% (inactive)
66 | O=C(O)/C=C/C(=O)Nc1cccc(Cn2nnc3cc(Cl)c(Cl)cc32)c1 | 112% (inactive)
67 | CN1CCN(Cc2ccc(NC(=O)c3cncc(C#Cc4cnc(N)c5ccc(F)cc45)c3)cc2C(F)(F)F)CC1 | 34.8% (inactive)
68 | Cc1ccc2c(-c3nnc(N)s3)cc(=O)oc2c1C | 113% (inactive)
69 | CCOc1ccc(-n2nc(C(=O)NCc3ccccc3OC)nc2-c2cc(OC)c(OC)c(OC)c2)cc1 | 57.5% (inactive)
70 | CC1=C(CCC(C)NCc2ccc(OCCCN3CCCCC3)cc2)C(C)(C)CCC1 (stereo not drawn) | -84.3% (active)
71 | Cc1nc2ccccc2c(/C=C/c2ccccc2)c1C(=O)/C=C/c1ccccc1 | 31.6% (inactive)
72 | CCN(CC)CCN1C(=O)c2c(c(C)c3c(oc4ccc(O)cc43)c2C)C1=O | 23.5% (inactive)
73 | COc1ccc(Cn2cc(C(=O)N=Nc3c(O)[nH]c4c(C)cccc34)nn2)cc1 | 101% (inactive)
74 | FC(F)(F)Oc1cccc(-c2cnc3ccc(-c4ccncc4)nn23)c1 | 32.5% (inactive)
75 | Cc1c2cccnc2c(C)c2c1c1cc(CO)ccc1n2C | 34.7% (inactive)
76 | CNCc1cccc2c1OCCOCCOCCNS(=O)(=O)c1ccc(cc1)-c1cnc(N)c(n1)C(=O)N2 | 21.7% (inactive)
77 | CNC(C)[C@H]1CCC2C3CC=C4C(=O)[C@@H](NC(=O)C=C(C)C)CC[C@]4(C)C3CC[C@@]21C (stereo partly drawn) | -6.4% (active)
78 | C=C1C(=O)O[C@H]2[C@H]1CC/C(COC(=O)/C=C\C(=O)NCc1ccc(Cn3c(=O)sn(CCCCC)c3=O)cc1)=C\CC[C@@]1(C)O[C@@H]21 | 100% (inactive)
